Results: PubChem BioAssay AID1159580 (chemical genetic matrix, 2015)
The whole screen tested about 5,500 compounds, of which about 2,000 (36%) were called active. Another 18% or so got no clear call; they are omitted. No stated cut-off is given here; in the data, active means normalized growth mostly below about 0.91 (no sharp cut-off); inconclusive means no clear call, values can overlap the other calls; inactive means mostly above about 0.92. Some of the results follow.

Assay: chemical genetic growth profiling, strain panel (AID 1159580);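 further: tested at 20 µM; growth read once vehicle control cultures reached saturation at 30 °C; 1 = growth at the plate median or of vehicle wells; lower values mean less growth of the strain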
Conditions: growth OD

Measured: normalized growth

O=C(O)CCCOc1ccc(Cl)cc1Cl
inactive: S. cerevisiae deletion strains, locus YJR075W, strain HOC1, hits give low values 0.999 | S. cerevisiae deletion strains, locus YKL009W, strain mrt4, hits give low values 0.967 | S. cerevisiae deletion strains, locus YKL068W, hits give low values 0.986 | S. cerevisiae deletion strains, locus YKL085W, strain MDH1 (second series), hits give low values 0.984 | S. cerevisiae deletion strains, locus YKL085W, strain MDH1, hits give low values 0.984 | S. cerevisiae deletion strains, locus YKL160W, strain elf1, hits give low values 0.953 | S. cerevisiae deletion strains, locus YKL190W, strain CNB1, hits give low values 0.982 | S. cerevisiae deletion strains, locus YKR001C, strain vps1, hits give low values 0.996 | S. cerevisiae deletion strains, locus YKR026C, strain gcn3, hits give low values 0.926 | S. cerevisiae deletion strains, locus YKR091W, strain srl3, hits give low values 0.955 | S. cerevisiae deletion strains, locus YLL001W, strain dnm1, hits give low values 0.94 | S. cerevisiae deletion strains, locus YLL026W, hits give low values 0.945 | S. cerevisiae deletion strains, locus YLL041C, strain sdh2, hits give low values 0.951 | S. cerevisiae deletion strains, locus YLR027C, strain aat2, hits give low values 0.96 | S. cerevisiae deletion strains, locus YLR039C, strain RIC1, hits give low values 0.965 | S. cerevisiae deletion strains, locus YLR058C, strain SHM2, hits give low values 0.999 | S. cerevisiae deletion strains, locus YLR102C, strain apc9, hits give low values 1.03 | S. cerevisiae deletion strains, locus YLR221C, strain rsa3, hits give low values 0.949 | S. cerevisiae deletion strains, locus YLR258W, strain gsy2, hits give low values 0.943 | S. cerevisiae deletion strains, locus YLR262C, strain YPT6, hits give low values 0.976 | S. cerevisiae deletion strains, locus YLR268W, strain sec22, hits give low values 1.02 | S. cerevisiae deletion strains, locus YLR320W, strain mms22, hits give low values 0.955 | S. cerevisiae deletion strains, locus YLR330W, strain CHS5, hits give low values 0.995 | S. cerevisiae deletion strains, locus YLR342W, strain FKS1 (second series), hits give low values 0.997 | S. cerevisiae deletion strains, locus YLR342W, strain FKS1, hits give low values 0.922 | S. cerevisiae deletion strains, locus YLR357W, strain rsc2, hits give low values 0.888 | S. cerevisiae deletion strains, locus YLR370C, strain arc18, hits give low values 0.936 | S. cerevisiae deletion strains, locus YLR371W, strain rom2, hits give low values 1.01 | S. cerevisiae deletion strains, locus YLR384C, strain iki3, hits give low values 0.945 | S. cerevisiae deletion strains, locus YLR418C, strain cdc73, hits give low values 1.03 | S. cerevisiae deletion strains, locus YML016C, strain PPZ1, hits give low values 0.999 | S. cerevisiae deletion strains, locus YML032C, strain rad52, hits give low values 1.01 | S. cerevisiae deletion strains, locus YML120C, strain ndi1, hits give low values 0.958 | S. cerevisiae deletion strains, locus YML124C, strain tub3, hits give low values 1 | S. cerevisiae deletion strains, locus YMR058W, strain fet3, hits give low values 0.947 | S. cerevisiae deletion strains, locus YMR078C, strain ctf18, hits give low values 1.01 | S. cerevisiae deletion strains, locus YMR125W, strain sto1, hits give low values 0.913 | S. cerevisiae deletion strains, locus YMR129W, hits give low values 0.944 | S. cerevisiae deletion strains, locus YMR205C, strain PFK2, hits give low values 0.955 | S. cerevisiae deletion strains, locus YMR223W, strain ubp8, hits give low values 1.01 | S. cerevisiae deletion strains, locus YMR263W, strain SAP30, hits give low values 0.989 | S. cerevisiae deletion strains, locus YMR307W, strain GAS1, hits give low values 1 | S. cerevisiae deletion strains, locus YNL067W, strain RPL9B, hits give low values 0.997 | S. cerevisiae deletion strains, locus YNL071W, strain lat1, hits give low values 0.935 | S. cerevisiae deletion strains, locus YNL128W, strain TEP1, hits give low values 1.01 | S. cerevisiae deletion strains, locus YNL153C, strain GIM3, hits give low values 0.997 | S. cerevisiae deletion strains, locus YNL209W, strain ssb2, hits give low values 0.971 | S. cerevisiae deletion strains, locus YNL233W, strain BNI4, hits give low values 0.971 | S. cerevisiae deletion strains, locus YNL248C, strain rpa49, hits give low values 0.941 | S. cerevisiae deletion strains, locus YNL250W, strain rad50, hits give low values 1 | S. cerevisiae deletion strains, locus YNL271C, strain bni1, hits give low values 0.996 | S. cerevisiae deletion strains, locus YNL298W, strain CLA4, hits give low values 0.976 | S. cerevisiae deletion strains, locus YNL307C, strain MCK1, hits give low values 1.01 | S. cerevisiae deletion strains, locus YNL322C, strain KRE1, hits give low values 0.994 | S. cerevisiae deletion strains, locus YNR049C, strain mso1, hits give low values 0.929 | S. cerevisiae deletion strains, locus YNR052C, strain pop2, hits give low values 1.01 | S. cerevisiae deletion strains, locus YOL006C, strain TOP1, hits give low values 1.04 | S. cerevisiae deletion strains, locus YOL012C, strain htz1 1.19 | S. cerevisiae deletion strains, locus YOL147C, strain pex11, hits give low values 1.01 | S. cerevisiae deletion strains, locus YOR001W, strain rrp6, hits give low values 0.953 | S. cerevisiae deletion strains, locus YOR061W, strain CKA2, hits give low values 0.999 | S. cerevisiae deletion strains, locus YOR069W, strain VPS5, hits give low values 1 | S. cerevisiae deletion strains, locus YOR070C, strain gyp1, hits give low values 0.947 | S. cerevisiae deletion strains, locus YOR080W, strain dia2, hits give low values 0.925 | S. cerevisiae deletion strains, locus YOR083W, strain WHI5, hits give low values 0.956 | S. cerevisiae deletion strains, locus YOR106W, strain vam3, hits give low values 0.942 | S. cerevisiae deletion strains, locus YOR136W, strain idh2, hits give low values 1.02 | S. cerevisiae deletion strains, locus YOR144C, strain elg1, hits give low values 1.02 | S. cerevisiae deletion strains, locus YOR184W, strain ser1, hits give low values 1.03 | S. cerevisiae deletion strains, locus YOR265W, strain rbl2, hits give low values 0.943 | S. cerevisiae deletion strains, locus YOR270C, strain vph1, hits give low values 0.971 | S. cerevisiae deletion strains, locus YOR290C, strain snf2, hits give low values 0.962 | S. cerevisiae deletion strains, locus YOR316C, strain cot1, hits give low values 1.01 | S. cerevisiae deletion strains, locus YPL051W, strain arl3, hits give low values 0.943 | S. cerevisiae deletion strains, locus YPL055C, strain LGE1, hits give low values 1.01 | S. cerevisiae deletion strains, locus YPL078C, strain atp4, hits give low values 0.93 | S. cerevisiae deletion strains, locus YPL106C, strain sse1, hits give low values 1.03 | S. cerevisiae deletion strains, locus YPL240C, strain hsp82, hits give low values 0.937 | S. cerevisiae deletion strains, locus YPL241C, strain CIN2, hits give low values 1 | S. cerevisiae deletion strains, locus YPR119W, strain clb2, hits give low values 1.01 | S. cerevisiae deletion strains, locus YPR141C, strain kar3, hits give low values 1.01 | S. cerevisiae deletion strains, locus YPR163C, strain tif3, hits give low values 1.02 | S. cerevisiae deletion strains, locus YPR167C, strain met16, hits give low values 1.05 | S. cerevisiae deletion strains, strain wtn01, hits give low values 1.01 | S. cerevisiae strains, strain wild type, hits give low values 1
active: S. cerevisiae deletion strains, locus YLR113W, strain HOG1, hits give low values 0.584 | S. cerevisiae deletion strains, locus YLR262C, strain YPT6 (second series), hits give low values 0.792 | S. cerevisiae deletion strains, locus YMR231W, strain pep5, hits give low values 0.92 | S. cerevisiae deletion strains, locus YNL183C, strain NPR1, hits give low values 0.731 | S. cerevisiae deletion strains, locus YNL322C, strain KRE1 (second series), hits give low values 0.882 | S. cerevisiae deletion strains, locus YOR231W, strain MKK1, hits give low values 0.796 | S. cerevisiae deletion strains, locus YPL256C, strain CLN2, hits give low values 0.756
